These results are taken from the OligoGym collection.
Further: reference of the scale not given here.

For the first assay, the target named is ARPC4. In words: pooled miR-30 sensor sort-seq; sequence = guide strand. Conditions: shRNA.
TGTTTGTACATCTGCTCTGTGT had a sensor-assay potency score (higher = more potent) of -0.895.

As to TTCATCTCACTGATCTCCTTGT, the sensor-assay potency score (higher = more potent) is 0.358.

TGTGTTTGTACATCTGCTCTGT displayed a sensor-assay potency score (higher = more potent) of 0.568.

TTCACAGCAATGCTGACCCGGA returned a sensor-assay potency score (higher = more potent) of -0.48.

On to TTTCACAGCAATGCTGACCCGG, for which the sensor-assay potency score (higher = more potent) was -0.244.

In the case of TGTCGTTCCACAACCTGGGAGG, the sensor-assay potency score (higher = more potent) is -0.878.

In turn, TTTGCTACTCCTGACTTCCACT registered a sensor-assay potency score (higher = more potent) of -1.07.

In turn, TTGTGTTTGTACATCTGCTCTG returned a sensor-assay potency score (higher = more potent) of 0.407.

As to TTGACTGACAGCTTCATCTCAC, the sensor-assay potency score (higher = more potent) turned out to be 0.494.

In the case of TGTAACAGGAGCTCTTTGCTAC, the sensor-assay potency score (higher = more potent) was -0.241.

For the sequence AAATCTTCTCGATCTCATCAGC, the sensor-assay potency score (higher = more potent) is -0.856.

The target in a further assay is ASB15. The assay is described as above. Conditions: shRNA.
In the case of TTTTTCATCAGCTTCATCCATT, the sensor-assay potency score (higher = more potent) is -0.484.

The sequence TTTATATTTTACATACTCCTGG registered a sensor-assay potency score (higher = more potent) of -0.0391.

Take TGTATCTTTGAATAGCTGGTGG: the sensor-assay potency score (higher = more potent) was -0.176.

TTACACAAGATGTCCATCCTGG had a sensor-assay potency score (higher = more potent) of 0.839.

For the sequence TATCTTTGAATAGCTGGTGGTA, the sensor-assay potency score (higher = more potent) was -0.545.

In turn, TTTATTACACAAGATGTCCATC came in with a sensor-assay potency score (higher = more potent) of -0.601.

In the case of TATGTATCTTTGAATAGCTGGT, the sensor-assay potency score (higher = more potent) is -0.171.

TTTCACAGCAATCAGAAGGGGG had a sensor-assay potency score (higher = more potent) of -0.119.

Turning to TTAGCTGAATATCATAACTTGT, the sensor-assay potency score (higher = more potent) was -0.69.

Another assay has as its target ASCC1. The assay is described as above. Conditions: shRNA.
TTCTTCATGTTGATAGGTCTGT came in with a sensor-assay potency score (higher = more potent) of 1.07.

As to TAGAAGTTCTCAAACAACTTTA, the sensor-assay potency score (higher = more potent) was -0.0661.

TATGCTTATAGAGCAAGCTGGG: the sensor-assay potency score (higher = more potent) was -1.

In the case of TAGACCGGAATCCTTGTGGGGT, the sensor-assay potency score (higher = more potent) is -0.676.

In turn, TTTCACACTATTCCACTCTTTC registered a sensor-assay potency score (higher = more potent) of -0.561.

Turning to TCTTGGACTGGATTCTTCCTGT, the sensor-assay potency score (higher = more potent) was 0.362.

For TTGGACTGGATTCTTCCTGTAA, the sensor-assay potency score (higher = more potent) was -0.381.

As to TAGCATCTCACATGTCTGCTGG, the sensor-assay potency score (higher = more potent) turned out to be 0.184.

In the case of TCAACTAATTCTTGTAGCCTGT, the sensor-assay potency score (higher = more potent) is -0.154.

TCCATTTCTATTTTCTTCCTAG: the sensor-assay potency score (higher = more potent) was -0.685.

In turn, AATTACACCATTTCGATGCTGG gave a sensor-assay potency score (higher = more potent) of 0.516.

On to TCTCTTTCCAACTATATGCTTA, for which the sensor-assay potency score (higher = more potent) was -0.403.

The target in a further assay is ASCL1. The description is as above. Conditions: shRNA.
Sequence TAAACCATTTGTACAAAACTTC had a sensor-assay potency score (higher = more potent) of -0.297.

TTCACTGTAAACCAATGTCTAC displayed a sensor-assay potency score (higher = more potent) of -1.2.

TCCACCTTACTCATCTTCTTGT returned a sensor-assay potency score (higher = more potent) of -0.496.

For TAAGTTTGTAATAAAACAGTAA, the sensor-assay potency score (higher = more potent) was -0.00305.

As for AATACATTAACAACATTTCTAT, the sensor-assay potency score (higher = more potent) was -0.252.

For the sequence TTGGTGCTGAAGTACAACTGGT, the sensor-assay potency score (higher = more potent) is -0.518.

TTGGAGTGCAAAGATACTGTTC gave a sensor-assay potency score (higher = more potent) of 0.084.

For AAGTCGTTGGAGTAGTTGGGGG, the sensor-assay potency score (higher = more potent) was -0.573.
